Mcl1-Bid inh: Mcl-1/Bid binding inhibitors, primary screen, biochemical, TR-FRET, 1536-well | 220,000 compounds, 0.97% hits | Induced myeloid leukemia cell differentiation protein Mcl-1 (Homo sapiens), Q07820 | AID 1021, 2008 | TR-FRET Mcl-1/Bid-Dy647 peptide binding | inhibition, % at 21.7 µM;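 active = compounds that cut the binding signal by more than half at the single screening dose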;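 also: His-tagged Mcl-1 with europium anti-His antibody binding Bid BH3 peptide; 0% = Mcl-1 plus peptide wells and 100% = peptide-only wells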
Bim-Mcl-1: inhibitors of Bim peptide binding to Mcl-1, primary screen, biochemical, bead-based flow cytometry, multiplex. Induced myeloid leukemia cell differentiation protein Mcl-1 (Homo sapiens), Q07820. Bim peptide-Mcl-1 binding. inhibition, % at 10 µM. 190,000 compounds, 0.1% hits; in the data active = inhibition above about 40%;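 also: 0% = no compound tracer wells and 100% = peptide blocker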
eIF4E-4G inh: eIF4E–eIF4G protein interaction inhibitors, primary screen, biochemical, uHTS, TR-FRET, eIF4GI fragment | Eukaryotic translation initiation factor 4E (Mus musculus) + Eukaryotic translation … | TR-FRET eIF4E-eIF4GI(517-606) binding, 2 h | inhibition, % at 21.7 µM | 220,000 compounds, 0.37% hits;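 active = inhibition above about 30%, limit read from the data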;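 also: 0% = full FRET control wells and 100% = background wells lacking eIF4GI fragment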
Mcl1-Noxa inh: Mcl-1/Noxa binding inhibitors, primary screen, biochemical, TR-FRET, 1536-well; Induced myeloid leukemia cell differentiation protein Mcl-1 (Homo sapiens), Q07820; TR-FRET Mcl-1/Noxa peptide binding, 2 h; inhibition, % at 21.7 µM; 220,000 compounds, 1.5% hits; AID 1022, 2008;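 active = compounds that cut the protein-peptide binding signal by more than 50% relative to plate controls in a single-dose test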;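 also: His-tagged Mcl-1 with rhodamine Noxa BH3 peptide and terbium anti-His antibody; 0% = Mcl-1 plus Noxa peptide wells and 100% = peptide-only wells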
14-3-3 Bad inh: inhibitors of 14-3-3 zeta/Bad binding, primary screen, biochemical, TR-FRET, bovine 14-3-3 zeta; 14-3-3 protein zeta/delta (Bos taurus), P63103; TR-FRET 14-3-3zeta/Dy647-pBad peptide displacement, 1 h; inhibition, % at 21.7 µM; 220,000 compounds, 0.71% hits; AID 781, 2007;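 active = inhibition above about 70%, limit read from the data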;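 also: 0% = full 14-3-3 plus peptide FRET controls and 100% = background without 14-3-3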
Hck Nef HTS: inhibitors of Nef-activated human Hck kinase, primary screen, biochemical, Z-Lyte FRET, 384-well, Hck-YEEI; inhibition, % at 20 µM; Tyrosine-protein kinase HCK (Homo sapiens), P08631; 220,000 compounds, 0.68% hits; Recombinant Hck-YEEI plus Nef, Z-Lyte FRET kinase assay; AID 463187, 2010;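 active = Hck-Nef kinase inhibition above about 50%, limit read from the data; inactive = inhibition below that limit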;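 also: 0% = DMSO with Hck plus Nef and 100% = Hck alone without Nef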
Target sequence (P08631 whole entry, looked up): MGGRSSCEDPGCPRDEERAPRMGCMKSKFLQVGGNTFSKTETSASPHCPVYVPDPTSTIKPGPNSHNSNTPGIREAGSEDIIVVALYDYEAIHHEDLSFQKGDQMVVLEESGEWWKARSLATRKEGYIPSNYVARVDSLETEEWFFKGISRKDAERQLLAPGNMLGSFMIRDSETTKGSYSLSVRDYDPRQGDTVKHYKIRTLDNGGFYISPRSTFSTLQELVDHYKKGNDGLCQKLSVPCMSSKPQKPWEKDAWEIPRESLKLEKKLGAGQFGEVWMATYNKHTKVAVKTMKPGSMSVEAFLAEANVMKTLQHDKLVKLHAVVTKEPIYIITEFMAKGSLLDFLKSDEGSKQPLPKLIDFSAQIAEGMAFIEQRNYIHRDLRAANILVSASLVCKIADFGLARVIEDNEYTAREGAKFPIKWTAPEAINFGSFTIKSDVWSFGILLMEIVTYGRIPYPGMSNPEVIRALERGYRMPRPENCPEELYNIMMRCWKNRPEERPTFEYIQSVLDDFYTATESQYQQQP
* = called active by the depositor; . = no result shown; ! = repeats disagree; [ ] = dose if it differs, or a comment. The list is not random: actives were taken first. Their share in the collection is about 3.5%.

SMILES	Mcl1-Bid inh	Bim-Mcl-1	eIF4E-4G inh	Mcl1-Noxa inh	14-3-3 Bad inh	Hck Nef HTS
CCOC(=O)C1(Cc2cccc(OC)c2)CCN(Cc2cccc(OC)c2OC)CC1	-24.6	78.0*	3.9	5.1	-3.5	7.1
O=C(CNCc1ccccn1)Nc1cc(S(=O)(=O)N2CCCCC2)ccc1Cl	-27.0	1.0	-1.2	-13.8	-14.7	4.4
COc1ccccc1N1CCN(CC(O)COc2c(OC)cccc2OC)CC1 (stereo not drawn)	18.0	-3.0	0.0	9.6	27.8	-2.0
CC(C)CCNC(=O)c1csc2c1CCCCC2	64.1*	-1.0	1.1	16.8	2.2	17.5
Nc1ccc(N2CCN(c3ccc(F)cc3)CC2)cc1	-30.1	1.0	26.1	60.5*	-4.5	7.2
COc1ccc(C(=O)Nc2c(C(C)(C)C)nn(C)c2C(C)(C)C)cc1	-2.1	.	3.7	-0.7	0.4	10.8
O=C(O)C(Sc1ccncn1)c1ccccc1 (stereo not drawn)	-11.9	-2.0	-2.8	3.4	-11.7	-3.6
O=C(OCC(=O)N1CCc2ccccc2C1)c1cccnc1Cl	-21.2	1.0	-5.9	12.0	-14.5	-8.5
COc1ccc(CCCc2nnc(SCC(=O)Nc3ccc(OC)cc3)o2)cc1	2.5	-1.0	2.9	39.4	12.7	23.6
C=CCn1c(SCC(=O)Nc2ccccc2OC)nnc1-c1ccccn1	-10.0	-4.0	-5.2	-6.8	79.1*	0.6
CN(C)CCOc1ccc(C(C)(C)c2ccccc2)cc1	64.9*	-1.0	5.5	26.2	58.4	9.4
C=CCNC(=O)COC(=O)c1cccnc1Nc1ccccc1F	-1.0	-3.0	-1.4	-4.9	4.8	25.0
O=C(COC(=O)c1cc(-c2ccco2)nc2ccccc12)NCc1ccc2c(c1)OCO2	22.4	1.0	1.5	75.9*	9.2	8.7
COc1ccc(CCNC(=O)C2(C)CCC(=O)N2CCC(C)C)cc1OC (stereo not drawn)	58.6*	-3.0	-0.4	2.7	-2.2	6.6
CCOC(=O)c1c(C)[nH]c(C(=O)OCCOc2ccccc2C)c1C	-1.6	-2.0	6.8	11.5	75.2*[fluorescence artefact?]	0.7
CCCCCCCCCCCCCCCC[n+]1ccc(C(N)=O)cc1	41.6	0.0	77.6*[fluorescence artefact?]	46.6	79.4*[fluorescence artefact?]	22.6
CN(C)CCCN(Cc1ccccc1)C(=S)Nc1ccc(OC(F)F)cc1	-10.2	-7.0	1.3	2.0	-2.6	0.3
COc1cc(C(=O)NC2(C(F)(F)F)NC(=O)N(CCCc3ccccc3)C2=O)cc(OC)c1OC (stereo not drawn)	63.8*	-2.0	1.5	-2.7	3.0	-0.5
Cc1cccc(N(CC(=O)NC2CCCC2)C(=O)c2cc3cc4cccc(C)c4nc3s2)c1C	67.3*	2.0	-3.9	12.1	-3.5	1.5
CC(C)(C)OC(=O)NNC(=O)c1cccs1	-5.6	0.0	2.1	6.2	-12.1	23.2
COc1cc2c(C)nc(C)c(C#N)c2cc1OC	28.5	-1.0	14.8	21.3	77.8*	2.0
Nc1c(C(=O)NCC2CCCO2)c2nc3ccccc3nc2n1-c1ccccc1 (stereo not drawn)	3.4	-1.0	3.6	13.8	19.8	54.6*
COc1cc(C(=O)NCC(=O)N/N=C/c2ccccn2)cc(OC)c1OC	63.0*	-1.0	0.7	-8.7	-19.2	23.5
Cc1ccccc1NC(=O)c1c(C)nn(-c2ccccc2)c1Cl	-14.9	-1.0	1.2	-8.8	-13.9	5.1
O=C(O)CCN1C(=O)c2ccc(NC(=O)C(c3ccccc3)c3ccccc3)cc2C1=O	-4.3	.	70.7*	4.7	-0.9	18.4
SMILES	Mcl1-Bid inh	Bim-Mcl-1	eIF4E-4G inh	Mcl1-Noxa inh	14-3-3 Bad inh	Hck Nef HTS
CCOC(=O)c1c(N)sc2c(O)c(Br)ccc12	-0.7	-3.0	39.1*[fluorescence artefact?]	40.4	64.0	1.7
COc1ccc(C(=O)NCC(=O)OCC(=O)N2CCC(C)CC2)cc1OC	-23.3	-5.0	4.6	-4.2	-5.8	-30.0
CC(=O)C1=C(C)N(Cc2ccccc2)C(=O)N[C@H]1c1ccco1	-36.6	.	1.2	3.0	1.1	16.0
O=C(OCC1CC(c2ccccn2)=NO1)c1ccc(Br)cc1 (stereo not drawn)	1.2	1.0	42.5*	1.8	-3.7	-11.1
CC(=O)NC1(C(=O)O)CCCC1	-9.5	.	-2.5	2.3	-13.8	3.3
CC(=O)Nc1cccc(/C(C)=N\NC(=O)c2ccc(Cn3nc([N+](=O)[O-])c(Cl)c3C)o2)c1	-18.1	0.0	14.5	-1.9	-10.3	9.8
Cc1ccc(S(=O)(=O)N2CCN(c3ccccn3)CC2)cc1	-20.1	.	-3.8	14.4	-1.0	10.6
O=C(CN(C(=O)CSc1nc2ccccc2o1)c1cccc(F)c1)NC1CCCCC1	-13.7	-4.0	2.4	13.4	-1.2	-0.1
CCOC(=O)C1=C(C)N(C)C(C)=C(C(=O)OCC)C1c1ccsc1	-33.5	0.0	-3.0	8.9	-10.9	2.4
O=C(Nc1ccc(Nc2ccncc2)cc1)c1ccc(Nc2ccnc3ccc([N+](=O)[O-])cc23)cc1[N+](=O)[O-]	89.8*	.	-51.8	80.4*	76.5*	-157.8
CC1(C)Cc2c(sc3ncn4c(=S)[nH]nc4c23)CO1	-57.1	0.0	3.0	67.1*	-10.2	10.8
CN(C)C(=O)c1nc2ccc(Cl)cn2c1CNCc1ccccc1OC(F)(F)F	-63.2	0.0	1.7	5.1	-3.0	6.4
CCCCCCn1ccc(=N)cc1	-6.8	1.0	13.7	-7.0	4.2	0.0
CCCCn1c(NC(C)=O)c(C#N)c2nc3ccccc3nc21	14.2	-1.0	3.8	26.8	15.1	49.2
NC(=O)[C@@H]1CCCN1Cc1nc(-c2cccs2)no1	-45.7	-3.0	1.3	54.1*	-2.2	5.4
CC(C)(C)C1C=C(Sc2ccccc2)C(=O)O1 (stereo not drawn)	-4.0	-3.0	-0.4	3.8	-2.6	1.5
COc1cc(/C=C(/C#N)c2nc3ccccc3[nH]2)ccc1OC(=O)c1ccco1	-2.5	-6.0	-3.3	12.8	-11.3	4.1
COc1ccc2[nH]c3c(N4CCc5ccccc5C4)ncnc3c2c1	-1.1	.	-4.3	61.5*	3.8	19.8
CCNc1nc(=S)nc(NCc2ccccc2)[nH]1	-43.4	-3.0	-6.7	-12.2	-12.1	15.0
